This passage reports cytotoxicity call results from the antibiotic and cytotoxicity screens of Wong et al. (2023).

Among all 39,000 compounds or so, about 3,300 (8.5%) were called active. For the sample, actives were picked, then their nearest neighbours and some compounds at random.

In this assay the test system is HepG2. Briefly: cytotoxicity call (relative viability < 0.9). As to conditions: 10 µM.
As to `C[C@@H]1CN([C@H](C)CO)C(=O)c2cccc(NS(=O)(=O)c3ccc(F)cc3)c2O[C@H]1CN(C)S(=O)(=O)c1cn(C)cn1`, the cytotoxicity call was “inactive”. To `C[C@@H]1CN([C@H](C)CO)C(=O)c2c(c3ccccc3n2C)-c2ccccc2CO[C@@H]1CN(C)C(=O)Nc1ccc(-c2ccccc2)cc1` belongs “inactive”.

With `C[C@@H]1CN([C@@H](C)CO)C(=O)c2c(c3ccccc3n2C)-c2ccccc2CO[C@@H]1CN(C)S(=O)(=O)c1ccc(C(F)(F)F)cc1`, the cytotoxicity call is “inactive”. Take `Cc1cn(CCN2CCN(c3ccccc3-c3cc(C#N)cc(C(=O)NCCCN4CCCC4)c3)CC2)c2ccccc12`: the cytotoxicity call is “active”. Turning to `C[C@H](CO)N1C[C@H](C)[C@@H](CN(C)C(=O)Nc2cccc3ccccc23)OCCCC[C@H](C)Oc2ccc(NC(=O)C3CCCCC3)cc2C1=O`, the cytotoxicity call is “inactive”. For the molecule `Cc1noc(C)c1NC(=O)N(C)C[C@H]1Oc2ccc(NC(=O)Cn3cnnn3)cc2CC(=O)N([C@H](C)CO)C[C@@H]1C`, the cytotoxicity call is “inactive”. Consider `C[C@H]1CN([C@@H](C)CO)S(=O)(=O)c2ccc(C#Cc3ccccc3F)cc2O[C@@H]1CN(C)C(=O)c1ccc2c(c1)OCO2`, for which the cytotoxicity call is “inactive”. Under `C[C@@H]1CN([C@@H](C)CO)C(=O)c2cc(NS(=O)(=O)c3cccs3)ccc2O[C@H]1CN(C)S(C)(=O)=O` stands “inactive”; under `C[C@H](CO)N1C[C@H](C)[C@H](CN(C)C(=O)Nc2ccc(F)cc2)OCCCC[C@H](C)Oc2ccc(NC(=O)c3ccccc3)cc2C1=O`, “inactive”. For `C[C@@H]1CN([C@@H](C)CO)C(=O)c2cccc(NC(=O)Nc3ccccc3)c2O[C@H]1CN(C)Cc1ccc(C(=O)Nc2ccccc2N)cc1`, the cytotoxicity call was “inactive”. As to `C[C@@H]1CN([C@H](C)CO)C(=O)c2cc(NC(=O)Nc3ccc(C(F)(F)F)cc3)ccc2O[C@H]1CN(C)Cc1ccc(C(F)(F)F)cc1`, the cytotoxicity call was “active”.

Turning to `CNC(=O)C[C@@H]1CC[C@H]2[C@@H](COC[C@H](O)CN2C(=O)c2ccc3c(c2)OCO3)O1`, the cytotoxicity call was “inactive”. Take `COc1ccc(NC(=O)Nc2ccc3c(c2)C(=O)N([C@H](C)CO)C[C@@H](C)[C@H](CN(C)C(=O)C2CCCCC2)OCCCC[C@H](C)O3)cc1`: the cytotoxicity call was “inactive”. To `CC(C)NC(=O)Nc1cccc2c1O[C@H](CN(C)Cc1ccc3c(c1)OCO3)[C@@H](C)CN([C@@H](C)CO)C2=O` belongs “inactive”; to `CCS(=O)(=O)N1[C@H](CO)[C@H](c2ccccc2)C12CN(C(=O)CN(C)C)C2`, “inactive”. With `CN(C)CCNC(=O)[C@H]1Cn2ccnc2C2(CCN(Cc3nccs3)CC2)O1`, the cytotoxicity call was “inactive”.

With `C[C@@H]1CN([C@@H](C)CO)C(=O)c2cc(NC(=O)Nc3ccc4c(c3)OCO4)ccc2O[C@H]1CN(C)Cc1ccc(-c2ccccc2)cc1`, the cytotoxicity call is “active”. For `O=C(CS(=O)(=O)c1cccc2nsnc12)N1CC(=O)N(CCc2ccccc2)C(=O)C1`, the cytotoxicity call is “inactive”.

On to `CCOC(=O)CCCCCC(=O)Nc1ccc2c(c1)C(=O)N([C@H](C)CO)C[C@@H](C)[C@@H](CN(C)S(=O)(=O)c1ccc(Cl)cc1)OCCCC[C@H](C)O2`, for which the cytotoxicity call is “inactive”. For the molecule `Cc1[nH]c2ccccc2c1C(=O)CSc1ccc(Cl)cc1`, the cytotoxicity call was “inactive”. To `Cc1cc(C(=O)Nc2cccc3c2O[C@H](CN(C)Cc2ccncc2)[C@@H](C)CN([C@H](C)CO)C3=O)n(C)n1` belongs “inactive”; to `C[C@@H]1CN([C@@H](C)CO)C(=O)c2cc(NC(=O)CCCCCC(=O)Nc3ccccc3N)ccc2O[C@H]1CN(C)C(=O)Nc1cccc2ccccc12`, “inactive”. As for `C[C@H](CO)N1C[C@H](C)[C@H](CN(C)S(=O)(=O)c2cccc(F)c2)Oc2ncc(C#Cc3cccc(F)c3)cc2C1=O`, the cytotoxicity call was “inactive”. Under `C[C@@H]1CN([C@@H](C)CO)C(=O)c2cc(C#CC3(O)CCCC3)cnc2O[C@H]1CN(C)C(=O)Nc1ccc2c(c1)OCO2` stands “inactive”; under `C[C@H]1CN([C@@H](C)CO)C(=O)c2cc(NS(=O)(=O)c3cn(C)cn3)ccc2O[C@H]1CN(C)C(=O)Nc1ccc(F)cc1`, “inactive”; under `C[C@@H]1CN([C@@H](C)CO)C(=O)c2cccc(NC(=O)c3ccncc3)c2O[C@H]1CN(C)Cc1ccc(Oc2ccccc2)cc1`, “inactive”. Consider `CCC[C@@]1(CCc2ccccc2)CC(=O)[C@@H]([C@H](CC)c2cccc(NS(=O)(=O)c3ccc(C(F)(F)F)cn3)c2)C(=O)O1`, for which the cytotoxicity call was “inactive”.

Regarding `NC(=O)c1cccc(Br)n1`, the cytotoxicity call was “inactive”. With `C[C@H]1[C@H]([Si](C)(C)F)[C@@H](CC(=O)N(CCO)Cc2ccccc2)O[C@]12C(=O)N(c1ccccc1)c1ccccc12`, the cytotoxicity call was “inactive”. With `COC(=O)C1(C)CCCC2(C)c3ccc(O)c(C(C)C)c3CCC12` (centres undefined), the cytotoxicity call was “active”. As to `O=C(C1=C[C@H](c2ccc(Br)cc2)C[C@H](OCc2ccc(CO)cc2)O1)N1CCN(Cc2ccccc2)CC1`, the cytotoxicity call was “inactive”. On to `C[C@H]1CN([C@@H](C)CO)C(=O)c2cccc(NS(=O)(=O)c3ccccc3)c2O[C@@H]1CN(C)Cc1ccc(-c2ccccc2)cc1`, for which the cytotoxicity call was “inactive”. On to `CO[C@H]1CN(C)C(=O)c2cc(NC(=O)C3CC3)ccc2OC[C@H](C)N(C(=O)Cc2ccccn2)C[C@H]1C`, for which the cytotoxicity call was “inactive”. Take `Nc1ncnc2c1ncn2[C@@H]1O[C@H](CO)[C@@H](O)[C@@H]1O`: the cytotoxicity call was “inactive”. Turning to `C[C@H]1CN([C@@H](C)CO)C(=O)c2cccc(NS(=O)(=O)c3ccc(Cl)cc3)c2O[C@H]1CN(C)Cc1ccc(C(=O)Nc2ccccc2N)cc1`, the cytotoxicity call is “inactive”. As to `COc1ccc(CN(C)C[C@@H]2Oc3ccc(NC(=O)CCCN(C)C)cc3C(=O)N([C@H](C)CO)C[C@H]2C)cc1`, the cytotoxicity call was “inactive”.

For the molecule `Cc1noc(C)c1S(=O)(=O)N(C)C[C@H]1OCCCC[C@H](C)Oc2ccc(NS(=O)(=O)c3cn(C)cn3)cc2C(=O)N([C@@H](C)CO)C[C@@H]1C`, the cytotoxicity call was “inactive”. For `O=C(O)CCc1nc2ccccc2[nH]1`, the cytotoxicity call is “inactive”. On to `CC(C)NC(=O)N(C)C[C@@H]1OCCCC[C@@H](C)Oc2ccc(NC(=O)Nc3ccc(C(F)(F)F)cc3)cc2C(=O)N([C@H](C)CO)C[C@@H]1C`, for which the cytotoxicity call is “inactive”. In the case of `C[C@@H]1CN([C@@H](C)CO)S(=O)(=O)c2ccc(-c3cncnc3)cc2O[C@@H]1CN(C)C(=O)c1ccc2c(c1)OCO2`, the cytotoxicity call was “inactive”. On to `C[C@@H]1CCCCO[C@@H](CN(C)C(=O)C2CCCCC2)[C@H](C)CN([C@H](C)CO)C(=O)c2cc(NS(=O)(=O)c3cccs3)ccc2O1`, for which the cytotoxicity call was “inactive”.

With `COc1ccc(C=CC(=O)c2ccccc2)cc1`, the cytotoxicity call was “active”.

For `C[C@H]1CCCCO[C@@H](CN(C)C(=O)Nc2ccc(C(F)(F)F)cc2)[C@@H](C)CN([C@@H](C)CO)C(=O)c2cc(NC(=O)c3ccccc3)ccc2O1`, the cytotoxicity call is “inactive”. As for `COc1ccc(NC(=O)Nc2cccc3c2O[C@H](CN(C)C(=O)Nc2cccc4ccccc24)[C@@H](C)CN([C@@H](C)CO)C3=O)cc1`, the cytotoxicity call was “inactive”. `C[C@H](CO)N1C[C@H](C)[C@@H](CN(C)Cc2ccncc2)Oc2c(NC(=O)c3ccncc3)cccc2C1=O`: the cytotoxicity call is “inactive”. For the molecule `O=C(O)C[C@H]1Oc2ccccc2NC1=O`, the cytotoxicity call was “inactive”. On to `COc1ccc(NC(=O)Nc2ccc3c(c2)C(=O)N([C@H](C)CO)C[C@@H](C)[C@H](CN(C)Cc2ccc(C(F)(F)F)cc2)OCCCC[C@H](C)O3)cc1`, for which the cytotoxicity call was “inactive”. For the molecule `C[C@@H]1CN([C@@H](C)CO)C(=O)c2cccc(NC(=O)c3ccc(-c4nccs4)cc3)c2O[C@H]1CN(C)Cc1ccc(C(F)(F)F)cc1`, the cytotoxicity call was “inactive”. For `O=C(C[C@H]1CC[C@H]2[C@@H](COC[C@@H](O)CN2S(=O)(=O)c2cccc(F)c2)O1)NCc1ccc2c(c1)OCO2`, the cytotoxicity call is “inactive”. Consider `Cc1noc(C)c1S(=O)(=O)Nc1cccc2c1O[C@@H](CN(C)C(=O)Nc1ccccc1)[C@@H](C)CN([C@@H](C)CO)C2=O`, for which the cytotoxicity call is “inactive”. As to `C[C@H](CO)N1C[C@H](C)[C@@H](CN(C)C(=O)Nc2ccc3c(c2)OCO3)OCCCC[C@H](C)Oc2ccc(NC(=O)CCC(F)(F)F)cc2C1=O`, the cytotoxicity call was “inactive”.

For the molecule `C[C@@H]1CCCCO[C@@H](CN(C)Cc2ccc3c(c2)OCO3)[C@H](C)CN([C@H](C)CO)C(=O)c2cc(NC(=O)Nc3cccc4ccccc34)ccc2O1`, the cytotoxicity call is “active”. Under `C[C@@H]1CN([C@H](C)CO)C(=O)Cc2cc(NC(=O)Nc3ccc(C(F)(F)F)cc3)ccc2O[C@@H]1CN(C)Cc1ccc(Oc2ccccc2)cc1` stands “active”; under `CC(C)NC(=O)Nc1ccc2c(c1)C(=O)N([C@H](C)CO)C[C@@H](C)[C@H](CN(C)C(=O)Nc1cccc3ccccc13)OCCCC[C@H](C)O2`, “inactive”; under `C[C@@H]1CN([C@H](C)CO)C(=O)c2cc(NC(=O)Cc3ccccc3)ccc2O[C@H]1CN(C)S(=O)(=O)c1ccccc1`, “inactive”. Under `Cc1noc(C)c1S(=O)(=O)Nc1ccc2c(c1)C(=O)N([C@@H](C)CO)C[C@@H](C)[C@@H](CN(C)Cc1ccc3c(c1)OCO3)O2` stands “inactive”; under `COc1cc([C@H]2OC[C@@H]3[C@H]2CO[C@H]3c2cc(OC)c(O[C@@H]3O[C@H](CO)[C@@H](O)[C@H](O)[C@H]3O)c(OC)c2)cc(OC)c1OC`, “inactive”; under `C[C@H](CO)N1C[C@H](C)[C@H](CN(C)Cc2ccncc2)OCCCC[C@H](C)Oc2ccc(NC(=O)Nc3ccc(C(F)(F)F)cc3)cc2C1=O`, “active”. To `CCS(=O)(=O)N1CCC(C(=O)N(C)C)CC1` belongs “inactive”; to `C[C@H]1CCCCO[C@H](CN(C)C(=O)Nc2ccc(C(F)(F)F)cc2)[C@@H](C)CN([C@@H](C)CO)C(=O)c2cc(NC(=O)Nc3ccc(C(F)(F)F)cc3)ccc2O1`, “active”; to `C[C@@H]1CN([C@H](C)CO)C(=O)c2cc(NC(=O)Nc3ccc(C(F)(F)F)cc3)ccc2O[C@@H](C)CCCCO[C@@H]1CN(C)Cc1ccccc1`, “active”. Consider `CCCCC(=O)OCC(=O)[C@]1(O)Cc2c(O)c3c(c(O)c2[C@@H](O[C@H]2C[C@H](NC(=O)C(F)(F)F)[C@H](O)[C@H](C)O2)C1)C(=O)c1c(OC)cccc1C3=O`, for which the cytotoxicity call is “active”. Regarding `C[C@@H]1CCCCO[C@@H](CN(C)Cc2ccc3c(c2)OCO3)[C@@H](C)CN([C@H](C)CO)C(=O)c2cc(NC(=O)Nc3ccc(C(F)(F)F)cc3)ccc2O1`, the cytotoxicity call was “active”. `C[C@H]1CCCCO[C@@H](CN(C)Cc2ccc(C(F)(F)F)cc2)[C@@H](C)CN([C@@H](C)CO)C(=O)c2cc(NC(=O)CCCN(C)C)ccc2O1`: the cytotoxicity call is “inactive”.

`C[C@H](CO)N1C[C@H](C)[C@H](CN(C)C(=O)Cc2ccccn2)Oc2ncc(-c3cccc(C(=O)N(C)C)c3)cc2C1=O`: the cytotoxicity call was “inactive”.

Regarding `C[C@@H]1CCCCO[C@H](CN(C)S(=O)(=O)c2ccccc2)[C@@H](C)CN([C@H](C)CO)C(=O)c2cc(NC(=O)Nc3ccc(C(F)(F)F)cc3)ccc2O1`, the cytotoxicity call is “active”. To `C[C@H](CO)N1C[C@H](C)[C@@H](CN(C)Cc2ccc(Cl)c(Cl)c2)Oc2ccc(NC(=O)Nc3ccc(C(F)(F)F)cc3)cc2C1=O` belongs “active”; to `Cc1noc(C)c1NC(=O)Nc1ccc2c(c1)C(=O)N([C@H](C)CO)C[C@H](C)[C@@H](CN(C)S(=O)(=O)c1ccccc1)O2`, “inactive”.
